In publication PMC7862700, “An all-to-all approach to the identification of sequence-specific readers for epigenetic DNA modifications on cytosine”:

Legend:
Test in all cases: DAPPL (digital affinity profiling via proximity ligation, sequencing); 10 mM Tris-HCl pH 7.5, 50 mM NaCl, 1 mM DTT, 4% glycerol, room temperature, 30 min; GST-TFs on glutathione beads, 16-mer random dsDNA library, 0.1% formaldehyde crosslink after washing; high values mean tight binding
[1] = target: T1, FEV (Homo sapiens, UniProt Q99581 1-238); conditions: protein: recombinant; tags: N-terminal GST; dsDNA, one strand shown
T1 sequence: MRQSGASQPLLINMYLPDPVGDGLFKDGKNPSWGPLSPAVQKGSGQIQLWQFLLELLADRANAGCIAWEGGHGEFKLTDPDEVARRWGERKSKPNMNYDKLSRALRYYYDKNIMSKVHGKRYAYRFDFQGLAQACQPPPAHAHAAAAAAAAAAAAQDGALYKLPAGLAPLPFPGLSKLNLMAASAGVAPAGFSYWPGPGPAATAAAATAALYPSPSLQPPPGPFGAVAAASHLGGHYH
Method in brief: (§1)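 Sequencing on an Illumina NextSeq500 followed washing, crosslinking with 0.1% formaldehyde, proximity ligation (BsaI/T4 ligase, 1 h, 37 °C) and PCR amplification of pools that had been incubated for 30 min at room temperature with 200 nmole of a random double-stranded 16-mer DNA library in Tris/NaCl/DTT/glycerol buffer. Each pool held DNA-barcoded human transcription factors, expressed in yeast as GST fusions and captured on glutathione beads, plus a tag-only sample. Binding signal is a hexamer's read frequency for a factor divided by its frequency in the tag-only sample.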

[2] = target: ETV5 (Homo sapiens, UniProt P41161 1-510); conditions: protein: recombinant; tags: N-terminal GST; dsDNA, one strand shown
ETV5, sequence (P41161 whole entry): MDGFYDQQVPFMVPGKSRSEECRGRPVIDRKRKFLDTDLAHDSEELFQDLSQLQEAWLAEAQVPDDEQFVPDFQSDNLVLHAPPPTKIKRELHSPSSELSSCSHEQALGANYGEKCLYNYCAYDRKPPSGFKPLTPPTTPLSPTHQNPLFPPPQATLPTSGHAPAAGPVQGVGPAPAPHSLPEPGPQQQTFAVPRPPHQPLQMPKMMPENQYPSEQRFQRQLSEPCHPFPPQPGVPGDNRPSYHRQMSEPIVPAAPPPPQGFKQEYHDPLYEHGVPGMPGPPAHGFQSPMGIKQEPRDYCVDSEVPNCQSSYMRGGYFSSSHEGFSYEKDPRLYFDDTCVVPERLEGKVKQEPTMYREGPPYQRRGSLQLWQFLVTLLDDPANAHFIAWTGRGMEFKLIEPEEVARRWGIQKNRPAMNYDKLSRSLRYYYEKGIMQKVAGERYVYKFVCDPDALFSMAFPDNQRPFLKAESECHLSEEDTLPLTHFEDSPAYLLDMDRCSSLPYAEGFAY
Method in brief: as §1

[3] = target: HSF1 (Homo sapiens, UniProt Q00613 1-529); conditions: protein: recombinant; tags: N-terminal GST; chain copies: 3; dsDNA, one strand shown
HSF1, sequence (Q00613 whole entry): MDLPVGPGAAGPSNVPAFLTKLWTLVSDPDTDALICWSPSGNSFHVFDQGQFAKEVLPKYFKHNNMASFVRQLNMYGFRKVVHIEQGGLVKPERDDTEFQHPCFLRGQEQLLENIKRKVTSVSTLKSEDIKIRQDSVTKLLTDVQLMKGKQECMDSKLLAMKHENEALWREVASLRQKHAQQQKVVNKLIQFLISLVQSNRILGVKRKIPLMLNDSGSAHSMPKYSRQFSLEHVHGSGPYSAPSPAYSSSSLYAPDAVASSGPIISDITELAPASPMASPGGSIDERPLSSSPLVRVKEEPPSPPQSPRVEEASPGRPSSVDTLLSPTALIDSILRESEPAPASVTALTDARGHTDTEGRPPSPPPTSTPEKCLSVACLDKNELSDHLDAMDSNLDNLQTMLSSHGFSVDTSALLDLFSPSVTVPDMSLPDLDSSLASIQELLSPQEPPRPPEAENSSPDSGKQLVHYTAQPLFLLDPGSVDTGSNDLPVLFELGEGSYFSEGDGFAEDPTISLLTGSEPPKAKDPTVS
Method in brief: as §1

[4] = target: T2, SPIC (Homo sapiens, UniProt Q8N5J4 1-248); conditions: protein: recombinant; tags: N-terminal GST; dsDNA, one strand shown
T2 sequence: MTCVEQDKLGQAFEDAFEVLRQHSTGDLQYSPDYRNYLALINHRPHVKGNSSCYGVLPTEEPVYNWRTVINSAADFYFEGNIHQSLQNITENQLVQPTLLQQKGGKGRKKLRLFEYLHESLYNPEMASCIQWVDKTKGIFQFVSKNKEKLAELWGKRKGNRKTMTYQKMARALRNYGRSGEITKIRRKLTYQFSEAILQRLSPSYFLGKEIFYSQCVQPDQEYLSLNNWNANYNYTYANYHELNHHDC
Method in brief: as §1

[5] = target: ELF4 (Homo sapiens, UniProt Q99607 1-663); conditions: protein: recombinant; tags: N-terminal GST; dsDNA, one strand shown
ELF4, sequence (Q99607 whole entry): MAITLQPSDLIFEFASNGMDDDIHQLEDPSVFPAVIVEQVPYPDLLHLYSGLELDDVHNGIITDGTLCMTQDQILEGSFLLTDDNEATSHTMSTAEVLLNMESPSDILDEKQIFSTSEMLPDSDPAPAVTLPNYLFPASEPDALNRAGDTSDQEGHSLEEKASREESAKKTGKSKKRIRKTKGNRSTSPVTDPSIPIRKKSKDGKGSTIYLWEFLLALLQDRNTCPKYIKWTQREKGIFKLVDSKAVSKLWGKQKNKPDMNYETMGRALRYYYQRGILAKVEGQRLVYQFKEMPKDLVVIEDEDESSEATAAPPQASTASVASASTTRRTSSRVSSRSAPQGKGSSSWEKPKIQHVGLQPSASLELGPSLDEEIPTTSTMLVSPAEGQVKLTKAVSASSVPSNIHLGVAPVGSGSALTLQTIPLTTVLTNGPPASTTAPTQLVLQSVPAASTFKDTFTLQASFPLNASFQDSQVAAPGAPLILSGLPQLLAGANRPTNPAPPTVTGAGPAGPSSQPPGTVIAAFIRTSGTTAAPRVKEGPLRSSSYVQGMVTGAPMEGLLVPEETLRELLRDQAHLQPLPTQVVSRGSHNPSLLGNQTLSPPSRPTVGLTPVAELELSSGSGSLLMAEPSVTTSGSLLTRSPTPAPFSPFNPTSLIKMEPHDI
Method in brief: as §1

[6] = target: T3, ELK4 (Homo sapiens, UniProt P28324-2 1-405); conditions: protein: recombinant; tags: N-terminal GST; dsDNA, one strand shown
T3 sequence: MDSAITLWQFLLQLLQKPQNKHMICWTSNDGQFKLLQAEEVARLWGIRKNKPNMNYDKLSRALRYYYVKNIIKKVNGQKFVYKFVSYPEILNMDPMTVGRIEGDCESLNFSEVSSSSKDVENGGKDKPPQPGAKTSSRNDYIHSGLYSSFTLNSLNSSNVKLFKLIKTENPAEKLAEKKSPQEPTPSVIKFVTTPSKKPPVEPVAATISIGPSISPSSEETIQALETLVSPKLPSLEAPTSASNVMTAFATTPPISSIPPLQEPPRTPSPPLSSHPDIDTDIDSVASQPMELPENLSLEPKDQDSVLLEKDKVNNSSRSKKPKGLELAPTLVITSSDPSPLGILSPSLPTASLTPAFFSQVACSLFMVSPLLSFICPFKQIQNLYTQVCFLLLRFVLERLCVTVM
Method in brief: as §1

[7] = target: T4, ETV2 (Homo sapiens, UniProt O00321 1-342); conditions: protein: recombinant; tags: N-terminal GST; dsDNA, one strand shown
T4 sequence: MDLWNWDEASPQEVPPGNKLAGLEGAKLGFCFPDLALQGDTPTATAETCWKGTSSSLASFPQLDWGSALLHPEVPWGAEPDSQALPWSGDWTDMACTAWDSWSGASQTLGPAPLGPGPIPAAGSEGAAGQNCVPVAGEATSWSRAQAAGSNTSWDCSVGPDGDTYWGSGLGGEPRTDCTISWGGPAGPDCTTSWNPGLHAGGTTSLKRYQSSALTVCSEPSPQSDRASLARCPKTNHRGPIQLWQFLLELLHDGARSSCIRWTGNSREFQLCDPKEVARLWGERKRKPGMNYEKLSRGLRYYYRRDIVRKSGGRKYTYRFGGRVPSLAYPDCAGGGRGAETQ
Method in brief: as §1

[8] = target: T5, ELF3 (Homo sapiens, UniProt P78545 1-371); conditions: protein: recombinant; tags: N-terminal GST; dsDNA, one strand shown
T5 sequence: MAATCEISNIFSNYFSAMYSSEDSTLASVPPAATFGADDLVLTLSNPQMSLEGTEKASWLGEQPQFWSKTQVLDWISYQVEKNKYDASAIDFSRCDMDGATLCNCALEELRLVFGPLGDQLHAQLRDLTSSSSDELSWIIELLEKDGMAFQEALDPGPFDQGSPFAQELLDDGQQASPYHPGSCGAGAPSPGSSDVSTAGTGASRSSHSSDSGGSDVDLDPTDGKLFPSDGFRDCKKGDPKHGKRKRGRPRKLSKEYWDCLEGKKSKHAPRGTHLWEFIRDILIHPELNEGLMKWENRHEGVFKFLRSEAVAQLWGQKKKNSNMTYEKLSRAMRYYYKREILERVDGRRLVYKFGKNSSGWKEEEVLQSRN
Method in brief: as §1

[9] = target: CRX (Homo sapiens, UniProt O43186 1-299); conditions: protein: recombinant; tags: N-terminal GST; dsDNA, one strand shown
CRX, sequence (O43186 whole entry): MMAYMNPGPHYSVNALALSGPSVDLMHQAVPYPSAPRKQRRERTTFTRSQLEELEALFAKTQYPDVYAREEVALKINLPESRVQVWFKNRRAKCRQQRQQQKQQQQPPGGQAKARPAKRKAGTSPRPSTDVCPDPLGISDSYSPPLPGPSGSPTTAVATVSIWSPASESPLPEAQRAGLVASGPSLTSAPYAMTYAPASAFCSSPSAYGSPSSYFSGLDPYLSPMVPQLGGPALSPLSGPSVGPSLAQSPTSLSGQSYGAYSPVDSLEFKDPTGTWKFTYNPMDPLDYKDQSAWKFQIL
Method in brief: as §1

[10] = target: ETV1 (Homo sapiens, UniProt P50549 1-477); conditions: protein: recombinant; tags: N-terminal GST; dsDNA, one strand shown
ETV1, sequence (P50549 whole entry): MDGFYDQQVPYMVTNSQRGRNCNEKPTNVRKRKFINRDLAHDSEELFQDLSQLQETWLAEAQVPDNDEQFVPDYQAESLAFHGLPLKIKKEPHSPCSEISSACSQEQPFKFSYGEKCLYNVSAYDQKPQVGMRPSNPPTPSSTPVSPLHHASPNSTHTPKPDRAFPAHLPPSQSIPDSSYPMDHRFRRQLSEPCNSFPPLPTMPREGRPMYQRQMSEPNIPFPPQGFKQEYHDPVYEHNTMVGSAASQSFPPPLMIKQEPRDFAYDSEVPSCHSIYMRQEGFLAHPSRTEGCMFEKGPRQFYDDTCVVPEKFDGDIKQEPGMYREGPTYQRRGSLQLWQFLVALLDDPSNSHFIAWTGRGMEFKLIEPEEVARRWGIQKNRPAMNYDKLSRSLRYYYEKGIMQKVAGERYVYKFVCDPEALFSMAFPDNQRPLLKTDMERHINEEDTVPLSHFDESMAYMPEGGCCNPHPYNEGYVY
Method in brief: as §1

Sequence	binding signal [1]	binding signal [2]	binding signal [3]	binding signal [4]	binding signal [5]	binding signal [6]	binding signal [7]	binding signal [8]	binding signal [9]	binding signal [10]
ATTTCC	6.05 fold enrichment (6-mer frequency, TF over GST control)	4.48 fold enrichment (6-mer frequency, TF over GST control)	1.66 fold enrichment (6-mer frequency, TF over GST control)	4.21 fold enrichment (6-mer frequency, TF over GST control)	3.62 fold enrichment (6-mer frequency, TF over GST control)	3.35 fold enrichment (6-mer frequency, TF over GST control)	4 fold enrichment (6-mer frequency, TF over GST control)	3.48 fold enrichment (6-mer frequency, TF over GST control)	1.5 fold enrichment (6-mer frequency, TF over GST control)	4.04 fold enrichment (6-mer frequency, TF over GST control)
TAATAC	1.12 fold enrichment (6-mer frequency, TF over GST control)	1.04 fold enrichment (6-mer frequency, TF over GST control)	1.63 fold enrichment (6-mer frequency, TF over GST control)	1.12 fold enrichment (6-mer frequency, TF over GST control)	1.14 fold enrichment (6-mer frequency, TF over GST control)	1.04 fold enrichment (6-mer frequency, TF over GST control)	1.16 fold enrichment (6-mer frequency, TF over GST control)	1.05 fold enrichment (6-mer frequency, TF over GST control)	2.45 fold enrichment (6-mer frequency, TF over GST control)	1.11 fold enrichment (6-mer frequency, TF over GST control)
CCACTA	1.08 fold enrichment (6-mer frequency, TF over GST control)	1.12 fold enrichment (6-mer frequency, TF over GST control)	1.08 fold enrichment (6-mer frequency, TF over GST control)	1.11 fold enrichment (6-mer frequency, TF over GST control)	1.11 fold enrichment (6-mer frequency, TF over GST control)	1.06 fold enrichment (6-mer frequency, TF over GST control)	1.14 fold enrichment (6-mer frequency, TF over GST control)	1.1 fold enrichment (6-mer frequency, TF over GST control)	1.12 fold enrichment (6-mer frequency, TF over GST control)	1.03 fold enrichment (6-mer frequency, TF over GST control)
TTGCCC	1.46 fold enrichment (6-mer frequency, TF over GST control)	1.32 fold enrichment (6-mer frequency, TF over GST control)	1.2 fold enrichment (6-mer frequency, TF over GST control)	1.28 fold enrichment (6-mer frequency, TF over GST control)	1.4 fold enrichment (6-mer frequency, TF over GST control)	1.42 fold enrichment (6-mer frequency, TF over GST control)	1.25 fold enrichment (6-mer frequency, TF over GST control)	1.33 fold enrichment (6-mer frequency, TF over GST control)	1.2 fold enrichment (6-mer frequency, TF over GST control)	1.22 fold enrichment (6-mer frequency, TF over GST control)
ATTGAC	1.18 fold enrichment (6-mer frequency, TF over GST control)	1.17 fold enrichment (6-mer frequency, TF over GST control)	1.01 fold enrichment (6-mer frequency, TF over GST control)	1.11 fold enrichment (6-mer frequency, TF over GST control)	1.15 fold enrichment (6-mer frequency, TF over GST control)	1.34 fold enrichment (6-mer frequency, TF over GST control)	1.38 fold enrichment (6-mer frequency, TF over GST control)	1.19 fold enrichment (6-mer frequency, TF over GST control)	1.11 fold enrichment (6-mer frequency, TF over GST control)	1.1 fold enrichment (6-mer frequency, TF over GST control)
CTAGCA	1.27 fold enrichment (6-mer frequency, TF over GST control)	1.25 fold enrichment (6-mer frequency, TF over GST control)	2.11 fold enrichment (6-mer frequency, TF over GST control)	1.11 fold enrichment (6-mer frequency, TF over GST control)	1.3 fold enrichment (6-mer frequency, TF over GST control)	1.25 fold enrichment (6-mer frequency, TF over GST control)	1.35 fold enrichment (6-mer frequency, TF over GST control)	1.21 fold enrichment (6-mer frequency, TF over GST control)	1.34 fold enrichment (6-mer frequency, TF over GST control)	1.24 fold enrichment (6-mer frequency, TF over GST control)
TTAATT	1.31 fold enrichment (6-mer frequency, TF over GST control)	1.49 fold enrichment (6-mer frequency, TF over GST control)	2.23 fold enrichment (6-mer frequency, TF over GST control)	1.33 fold enrichment (6-mer frequency, TF over GST control)	1.33 fold enrichment (6-mer frequency, TF over GST control)	1.3 fold enrichment (6-mer frequency, TF over GST control)	1.43 fold enrichment (6-mer frequency, TF over GST control)	1.27 fold enrichment (6-mer frequency, TF over GST control)	3.46 fold enrichment (6-mer frequency, TF over GST control)	1.34 fold enrichment (6-mer frequency, TF over GST control)
TACATG	1.12 fold enrichment (6-mer frequency, TF over GST control)	1.26 fold enrichment (6-mer frequency, TF over GST control)	1.08 fold enrichment (6-mer frequency, TF over GST control)	1.17 fold enrichment (6-mer frequency, TF over GST control)	1.29 fold enrichment (6-mer frequency, TF over GST control)	1.24 fold enrichment (6-mer frequency, TF over GST control)	1.24 fold enrichment (6-mer frequency, TF over GST control)	1.28 fold enrichment (6-mer frequency, TF over GST control)	1.09 fold enrichment (6-mer frequency, TF over GST control)	1.21 fold enrichment (6-mer frequency, TF over GST control)
AAACAA	1.28 fold enrichment (6-mer frequency, TF over GST control)	1.28 fold enrichment (6-mer frequency, TF over GST control)	1.23 fold enrichment (6-mer frequency, TF over GST control)	1.33 fold enrichment (6-mer frequency, TF over GST control)	1.31 fold enrichment (6-mer frequency, TF over GST control)	1.28 fold enrichment (6-mer frequency, TF over GST control)	1.31 fold enrichment (6-mer frequency, TF over GST control)	1.49 fold enrichment (6-mer frequency, TF over GST control)	1.06 fold enrichment (6-mer frequency, TF over GST control)	1.32 fold enrichment (6-mer frequency, TF over GST control)
AAAAAG	1.2 fold enrichment (6-mer frequency, TF over GST control)	1.3 fold enrichment (6-mer frequency, TF over GST control)	1.34 fold enrichment (6-mer frequency, TF over GST control)	1.13 fold enrichment (6-mer frequency, TF over GST control)	1.26 fold enrichment (6-mer frequency, TF over GST control)	1.32 fold enrichment (6-mer frequency, TF over GST control)	1.08 fold enrichment (6-mer frequency, TF over GST control)	1.28 fold enrichment (6-mer frequency, TF over GST control)	1.2 fold enrichment (6-mer frequency, TF over GST control)	1.26 fold enrichment (6-mer frequency, TF over GST control)
TGGTCT	1.45 fold enrichment (6-mer frequency, TF over GST control)	1.52 fold enrichment (6-mer frequency, TF over GST control)	1.12 fold enrichment (6-mer frequency, TF over GST control)	1.34 fold enrichment (6-mer frequency, TF over GST control)	1.57 fold enrichment (6-mer frequency, TF over GST control)	1.48 fold enrichment (6-mer frequency, TF over GST control)	1.33 fold enrichment (6-mer frequency, TF over GST control)	1.28 fold enrichment (6-mer frequency, TF over GST control)	1.17 fold enrichment (6-mer frequency, TF over GST control)	1.5 fold enrichment (6-mer frequency, TF over GST control)
TACATA	1.21 fold enrichment (6-mer frequency, TF over GST control)	1.24 fold enrichment (6-mer frequency, TF over GST control)	1.15 fold enrichment (6-mer frequency, TF over GST control)	1.36 fold enrichment (6-mer frequency, TF over GST control)	1.22 fold enrichment (6-mer frequency, TF over GST control)	1.22 fold enrichment (6-mer frequency, TF over GST control)	1.24 fold enrichment (6-mer frequency, TF over GST control)	1.18 fold enrichment (6-mer frequency, TF over GST control)	1.27 fold enrichment (6-mer frequency, TF over GST control)	1.25 fold enrichment (6-mer frequency, TF over GST control)
TCCAAC	1.21 fold enrichment (6-mer frequency, TF over GST control)	1.14 fold enrichment (6-mer frequency, TF over GST control)	1.11 fold enrichment (6-mer frequency, TF over GST control)	1.26 fold enrichment (6-mer frequency, TF over GST control)	1.24 fold enrichment (6-mer frequency, TF over GST control)	1.21 fold enrichment (6-mer frequency, TF over GST control)	1.22 fold enrichment (6-mer frequency, TF over GST control)	1.23 fold enrichment (6-mer frequency, TF over GST control)	1.05 fold enrichment (6-mer frequency, TF over GST control)	1.2 fold enrichment (6-mer frequency, TF over GST control)
GGCTCC	1.35 fold enrichment (6-mer frequency, TF over GST control)	1.37 fold enrichment (6-mer frequency, TF over GST control)	1.13 fold enrichment (6-mer frequency, TF over GST control)	1.16 fold enrichment (6-mer frequency, TF over GST control)	1.24 fold enrichment (6-mer frequency, TF over GST control)	1.29 fold enrichment (6-mer frequency, TF over GST control)	1.43 fold enrichment (6-mer frequency, TF over GST control)	1.32 fold enrichment (6-mer frequency, TF over GST control)	1.1 fold enrichment (6-mer frequency, TF over GST control)	1.24 fold enrichment (6-mer frequency, TF over GST control)
